Assay results reported in PubChem BioAssay (NCI).
This is part of a sample that, as a whole, favours compounds with a hit. Of some 83,000 tested, about 20% had one in any assay.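 Compound tested at a single concentration for 48 hours in 96-well plates; a percent growth value below 10 was scored as active.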 The source made the active and inactive calls.

System: A549/ATCC NSCLC
Assay: NCI-60 one-dose screen, 48 h (100 = growth as untreated, 0 = no growth, -100 = all killed)
Conditions: 10 µM unless noted
Method: Growth inhibition of the A549/ATCC human Non-Small Cell Lung tumor cell line is measured as a screen for anti-cancer activity. Cells are grown in 96 well plates and exposed to the test compound for 48 hours. Compounds are tested at a single concentration, which is 10^-5 M for most compounds. The reported endpoint is percent growth (GI% or GIPRCNT), where numbers from 0 - 100% represent growth inhibition, and numbers from -100% - 0 represent cell death. For example, a value of 40 represents 60% growth inhibition. A value of 0 means no net growth occurred over the course of the experiment. A value of -40 indicates 40% of cells at the beginning of the experiment died by the end of the experiment. A value of -100 means all cells are dead at the end of the experiment.
NCI-60 Human Tumor Cell Lines Screen was performed using the standard one-dose NCI protocol, which is described in more detail at https://dtp.cancer.gov/discovery_development/nci-60/default.htm.
Compounds with GIPRCNT values below 10 were considered active. Activity score was based on GIPRCNT using the following formula: […]
Score is 0 for GIPRCNT values of 100 or above, 50 for GIPRCNT values of 0, and 100 for GIPRCNT values of -100.

Compound | growth
NC(N)=Nc1nc2ccccc2n2c1nc1ccccc12 | 17.7% (inactive)
O=C(CSc1nnc(-c2ccc(NC(=O)c3cccnc3)cc2)o1)N[C@@H](Cc1ccc(O)cc1)C(=O)O | 104% (inactive)
CCN(CC)CCN1C(=O)c2c(c(C)c3c(oc4cc(O)ccc43)c2C)C1=O | -65.3% (active)
Cn1cc2c(c1)-c1nc(Nc3ccccc3)ncc1CC2 | 72% (inactive)
COc1ccc(CN2C(=O)C(Cl)=C(Nc3cccc(C(F)(F)F)c3)C2=O)cc1 | 59.2% (inactive)
c1ccc2c(c1)nc(CN1CCOCC1)n1cc(N3CCCC3)nc21 | 87.5% (inactive)
c1cc2ccc3cc2cc1CNCCOCCNCc1ccc2ccc(cc2c1)CNCCOCCNC3 | 0.178% (active)
COC(=O)/C=C1\S/C(=N\NS(=O)(=O)c2ccc(C)cc2)N(c2ccccc2)C1=O | 98.6% (inactive)
COc1cc(C2CC(=O)Nc3c2c(C)nn3-c2nc3ccccc3[nH]2)c(OC)c(OC)c1OC (stereo not given) | 43.2% (inactive)
CC1(C)CC(=O)CC2(C1)N=C(N)Nc1nc3ccccc3n12 (stereo not given) | 97.9% (inactive)
O=C1c2cccc(NCCN=Cc3cc([N+](=O)[O-])ccc3O)c2C(=O)c2c(NCCN=Cc3cc([N+](=O)[O-])ccc3O)cccc21 | 84.6% (inactive)
C[C@H](NC(=O)[C@@H]1CSSC[C@@H](NC(=O)c2nc3ccccc3cc2O)C(=O)NCC(=O)N1C)c1ccccc1 | 42.9% (inactive)
Cc1ccc(NCCN(C)C)c2c(=O)c3ccccc3sc12 | 7.25% (active)
Cc1ccc(Nc2nc(N)nc(CSCC(=O)NN)n2)cc1 | 107% (inactive)
Cc1ccc(C(=O)COc2cccc(/C=C3\Oc4ccccc4C3=O)c2)cc1 | 96.9% (inactive)
Cc1ccc(S(=O)(=O)N/N=C\c2cc(Cl)ccc2O)cc1 | 82% (inactive)
CCN1C(=O)N(CC)C2Nn3c(s/c(=C4\C(=O)N(C)c5ccccc54)c3=O)=NC21 (stereo not given) | 49.3% (inactive)
Cc1ccc2[nH]c(=O)c3c(c2c1)OC(N)=C(C#N)C31c2cc(Br)ccc2-c2ccc(Br)cc21 | 53.9% (inactive)
O=C1Nc2ccccc2/C1=C/c1cn(C(=O)c2ccc(Cl)cc2)c2ccccc12 | 101% (inactive)
Oc1c(CN2CCCC2)cc(COCc2ccc(Br)cc2)c2cccnc12 | 4.92% (active)

Compound | growth
COc1cc(/C=C/C(=O)N2CCN(C(=O)c3cc(OC)c(OC)c(OC)c3)CC2)ccc1OCCCN1C(=O)c2cccc3cccc(c23)C1=O | 85.3% (inactive)
O=C(/C=C/c1c(Cl)nc2sccn12)c1nccs1 | 88% (inactive)
C[n+]1cccc(CC(=O)NO)c1 | 68.1% (inactive)
COc1ccc(-c2[nH]c(=S)n(C(CC3(C)NCC(=O)N3n3c(-c4ccccc4)cc(C)nc3=S)c3ccc(OC)cc3)c(=O)c2Br)cc1 (stereo not given) | 72% (inactive)
COc1ccc(OC)c2c1[nH]c(=O)c1c3ncccc3cn21 | 13.5% (inactive)
NC(N)=NN=C(c1ccccc1)c1ccccc1 | 50.8% (inactive)
O=C(NCCCNc1cc(-c2cn(-c3ccccc3)nc2-c2cccc(O)c2)ccn1)c1cccc(O)c1 | 53.4% (inactive)
COc1ccc(N=C(c2ccccc2)C2C(=O)c3ccccc3C2=O)cc1 | 93.6% (inactive)
Cc1ccc(S(=O)(=O)n2cc(CNc3ccc(N4CCOCC4=O)cc3)c3ccccc32)cc1 | 103% (inactive)
CC(C)(C)OC(=O)Nc1ccc2c(c1)C(NC(=O)Nc1cccc(C#N)c1)CC(C)(C)O2 (stereo not given) | 40% (inactive)
O=C(/C=C/c1ccc(Cl)nc1)c1ccc(Cl)cc1Cl | 94.4% (inactive)
COc1ccc2c(c1)C(=O)/C(=C/c1cccc(OCC(=O)Nc3nc(C)c(C)s3)c1)O2 | 46.8% (inactive)
CN(C)CCCn1c(=O)c2ccccc2c2ccccc21 | 87.2% (inactive)
N#Cc1c2c(nn(-c3ccccc3)c1=O)C(O)=C([N+](=O)[O-])C(c1ccccc1)C2 (stereo not given) | 93.4% (inactive)
COc1ccc(-c2nc3c(N)c(CO)c(C)nc3o2)cc1 | 92.4% (inactive)
COc1cccc(-c2nn(-c3ccccc3)cc2-c2ccnc(NCCCNC(=O)c3ccccc3)c2)c1 | 30.7% (inactive)
O=C(Nc1ccc(Cl)cc1)Nc1ccc(Cl)c(C(F)(F)F)c1 | 13.3% (inactive)
O=C(O)c1ccc2c(c1)CCC2 | 104% (inactive)
CCOc1ccccc1-n1c(CN2CCN(C(=O)COc3ccc(CNCCCCCCN4C5CCCC4CC(OC(=O)Nc4cc(C)ccc4OC)C5)cc3)CC2)nc2ccccc2c1=O (stereo not given) | -88.2% (active)
CC(=O)N1N=C(c2ccc(Nc3nc(Nc4ccc(F)cc4)nc(Nc4ccc(F)cc4)n3)cc2)CC1c1cccc([N+](=O)[O-])c1 (stereo not given) | 91.1% (inactive)
